Out of some 310,000 compounds screened, about 2,200 (0.71%) showed an effect of 50% or more. The effect is printed as a negative number. Only a selection was taken, and strong results are over-represented in it overall.
These molecules were tested against human ether-à-go-go-related gene (hERG) potassium channel (human, UniProt Q12809) (assay: primary screen, population patch clamp on CHO cells stably expressing hERG; higher = less effect of the substance).
Chain of human ether-à-go-go-related gene (hERG) potassium channel (Q12809 whole entry, looked up): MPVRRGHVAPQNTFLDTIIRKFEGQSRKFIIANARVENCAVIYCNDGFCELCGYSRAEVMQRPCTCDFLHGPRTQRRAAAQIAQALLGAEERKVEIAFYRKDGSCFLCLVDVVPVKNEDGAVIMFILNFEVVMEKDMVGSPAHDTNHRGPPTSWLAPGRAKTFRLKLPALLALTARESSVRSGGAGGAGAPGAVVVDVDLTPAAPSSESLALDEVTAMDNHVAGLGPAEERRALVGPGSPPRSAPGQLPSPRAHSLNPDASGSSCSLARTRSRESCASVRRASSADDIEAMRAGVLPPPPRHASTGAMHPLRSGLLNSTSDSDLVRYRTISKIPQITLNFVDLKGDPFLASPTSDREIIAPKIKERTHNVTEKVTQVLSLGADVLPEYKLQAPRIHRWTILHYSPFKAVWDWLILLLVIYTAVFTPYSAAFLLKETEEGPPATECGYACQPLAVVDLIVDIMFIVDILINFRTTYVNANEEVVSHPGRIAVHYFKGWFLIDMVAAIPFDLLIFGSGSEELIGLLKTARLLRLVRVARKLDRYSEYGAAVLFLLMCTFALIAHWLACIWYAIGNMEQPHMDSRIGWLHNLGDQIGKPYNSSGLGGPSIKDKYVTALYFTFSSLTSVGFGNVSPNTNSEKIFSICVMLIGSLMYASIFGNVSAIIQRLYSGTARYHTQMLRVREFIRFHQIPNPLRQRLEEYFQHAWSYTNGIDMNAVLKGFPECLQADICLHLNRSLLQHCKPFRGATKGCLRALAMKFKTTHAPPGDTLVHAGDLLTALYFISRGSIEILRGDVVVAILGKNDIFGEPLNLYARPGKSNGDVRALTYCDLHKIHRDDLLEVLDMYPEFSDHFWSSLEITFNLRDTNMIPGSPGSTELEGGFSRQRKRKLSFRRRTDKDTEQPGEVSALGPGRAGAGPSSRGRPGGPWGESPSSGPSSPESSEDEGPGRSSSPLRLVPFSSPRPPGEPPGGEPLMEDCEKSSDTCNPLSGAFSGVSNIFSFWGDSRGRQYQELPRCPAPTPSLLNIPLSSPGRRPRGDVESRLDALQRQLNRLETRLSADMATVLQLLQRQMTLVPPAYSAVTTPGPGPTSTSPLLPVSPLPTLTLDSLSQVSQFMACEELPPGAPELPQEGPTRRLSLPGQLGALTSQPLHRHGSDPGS

First: CCN(CC)CCOC(=O)c1ccc(N/C=C(/C#N)c2nc(-c3cccc(OC)c3)cs2)cc1
Second: CCN(CC)CCN1C(=O)C(=O)/C(=C(/O)c2ccc(F)cc2)C1c1cccnc1 (stereo not drawn)
The “hERG current change (%, negative = inhibition) at 1uM” value of the first is lower: 13.7% for the first, 14.9% for the second.

Going from `CCOC(=O)/C=C1\SCC(=O)N1CC(=O)Nc1ccc(OC)c(OC)c1` to `COc1ccc(NC2CCCN(C(=O)CSc3ccccc3)C2)cc1OC` (stereo not drawn), the “hERG current change (%, negative = inhibition) at 1uM” value falls from 12.2% to 4.34%.

Compared with `CCOC(=O)C1CCN(C(=O)N(CC)CC)CC1`, `CCN(CC)C(=O)CN1CCC(c2nc3cc(C)c(C)cc3[nH]2)CC1` is higher in “hERG current change (%, negative = inhibition) at 1uM” value: 3.77% for the first, 11.1% for the second.

First: CCCCn1c(=O)c(-c2ccccc2)c(O)c2ccccc21
Second: CCCCn1c(N)c(N(CC)C(=O)c2ccccc2F)c(=O)[nH]c1=O
The “hERG current change (%, negative = inhibition) at 1uM” value of the first is lower: 16.3% for the first, 19.7% for the second.

Going from `Cc1nonc1C1CCCN1C(=O)c1cc(COc2ccc(F)cc2Cl)on1` (stereo not drawn) to `Cc1ccc(OCc2nnc(NC(=O)c3ccco3)s2)c(C)c1`, the “hERG current change (%, negative = inhibition) at 1uM” value rises from 8.74% to 17.8%.

First: CC1(C)CC(=O)C(C(c2cccnc2)C2C(=O)CC(C)(C)CC2=O)C(=O)C1
Second: Cc1[nH]c(=O)[nH]c(=O)c1S(=O)(=O)N1CCC(C(=O)NC(C)c2ccccc2)CC1 (stereo not drawn)
The “hERG current change (%, negative = inhibition) at 1uM” value of the first is lower: 2.02% for the first, 7.35% for the second.

First: CCCC(=O)N1CCN(c2ccc(NC(=O)c3ccc(N4CCCC4)c([N+](=O)[O-])c3)cc2Cl)CC1
Second: Cc1cccc(N2CCN(C(=O)c3ccc4nc(N5CCCCC5)sc4c3)CC2)c1C
The “hERG current change (%, negative = inhibition) at 1uM” value of the first is lower: -8.46% for the first, 8.76% for the second.

Compared with `Br.N=C1c2ccccc2CN1NC(=O)C1CC1`, `COCCNC(=S)NNC(=O)c1cc(C2CC2)nc2ccccc12` is higher in “hERG current change (%, negative = inhibition) at 1uM” value: 7.71% for the first, 14.8% for the second.

Going from `CCCCN(C)C(=O)c1cc2c(s1)-c1ccccc1S(=O)(=O)C2` to `CC(=O)c1cc(C(=O)N2CCCC(CCC(=O)N(C)CCc3ccccn3)C2)cs1` (stereo not drawn), the “hERG current change (%, negative = inhibition) at 1uM” value rises from -6.69% to 9.12%.

First: CSc1ccc(CN2CCC(Oc3ccc(C(=O)N4CCCC4)cc3)CC2)cc1
Second: O=C(c1ccc(OC2CCN(Cc3ccc(F)cc3)CC2)cc1)N1CCCC1
The “hERG current change (%, negative = inhibition) at 1uM” value of the first is lower: -56.4% for the first, 7.68% for the second.

First: O=C(c1ccc(OC2CCN(Cc3ccc(C(F)(F)F)cc3)CC2)cc1)N1CCCCC1
Second: CCc1ccc(CN2CCC(Oc3ccc(C(=O)N4CCCCC4)cc3)CC2)cc1
The “hERG current change (%, negative = inhibition) at 1uM” value of the first is higher: 6.84% for the first, -61.5% for the second.

Going from `COC(=O)c1ccc(CN2CCC(Oc3ccc(C(=O)N4CCCCC4)cc3)CC2)cc1` to `CC(=O)Nc1ccc(CN2CCC(Oc3ccc(C(=O)N4CCCC4)cc3)CC2)cc1`, the “hERG current change (%, negative = inhibition) at 1uM” value rises from -11.3% to -6.27%.

Going from `CSc1ccc(CN2CCC(Oc3cccc(C(=O)N4CCCC4)c3)CC2)cc1` to `CCc1ccc(CN2CCC(Oc3ccc(C(=O)N4CCCC4)cc3)CC2)cc1`, the “hERG current change (%, negative = inhibition) at 1uM” value falls from -36.7% to -77.5%.

First: CC(C)c1ccc(CN2CCC(Oc3ccc(C(=O)N4CCCC4)cc3)CC2)cc1
Second: O=C(c1ccc(OC2CCN(C/C=C/c3ccc(F)cc3)CC2)cc1)N1CCCC1
The “hERG current change (%, negative = inhibition) at 1uM” value of the first is higher: -33.7% for the first, -74.9% for the second.

Compared with `O=C(c1ccc(OC2CCN(CCCc3ccccc3)CC2)cc1)N1CCCC1`, `O=C(c1ccc(OC2CCN(CCc3ccccc3)CC2)cc1)N1CCCC1` is higher in “hERG current change (%, negative = inhibition) at 1uM” value: -55.2% for the first, -1.63% for the second.

First: CC(=O)N1CCN(C(=O)c2ccc(OC3CCN(CCc4ccccc4)CC3)cc2)CC1
Second: O=C(c1ccc(OC2CCN(C/C=C/c3ccccc3)CC2)cc1)N1CCCC1
The “hERG current change (%, negative = inhibition) at 1uM” value of the first is higher: 14.6% for the first, -27.1% for the second.

Compared with `Cc1ccc(S(=O)(=O)Nc2cccc(/C=C/C(=O)O)c2)cc1`, `COc1ccccc1/C=C/C(=O)Nc1cccc(S(=O)(=O)NC2=NCCCCC2)c1` is lower in “hERG current change (%, negative = inhibition) at 1uM” value: 17% for the first, 13.1% for the second.

Compared with `O=C(CN1CCN(c2ccc(Cl)cc2)CC1)c1ccc2c(c1)OCO2`, `O=[N+]([O-])c1ccc(N2CCN(C(=S)NCc3ccc(Cl)cc3)CC2)cc1` is higher in “hERG current change (%, negative = inhibition) at 1uM” value: 1.86% for the first, 12.9% for the second.

First: COc1ccc(C(=O)NC(=S)N2CCCCC2)cc1[N+](=O)[O-]
Second: COCCCNC(=S)N1CCN(c2ccc([N+](=O)[O-])cc2)CC1
The “hERG current change (%, negative = inhibition) at 1uM” value of the first is higher: 5.8% for the first, -64.8% for the second.

First: O=C(NCc1ccco1)c1sc(=S)n2c1[nH]c(=O)c1ccccc12
Second: O=c1[nH]c(=O)n(Cc2ccco2)c2c1C(C(F)(F)F)(C(F)(F)F)N=C(Cc1ccccc1)N2
The “hERG current change (%, negative = inhibition) at 1uM” value of the first is lower: -4.07% for the first, 6.17% for the second.

Compared with `CCOc1ccccc1NC(=O)CSc1nnc(Cc2cccn2C)n1-c1ccc(F)cc1`, `CC(=O)c1c(N2CCN(c3ccc(F)cc3)CC2)nc(=S)n(-c2ccccc2)c1C` is lower in “hERG current change (%, negative = inhibition) at 1uM” value: -8.2% for the first, -69.3% for the second.

Compared with `CCCCc1nc(NCC2CCCO2)c(C#N)c2c1COC(C)(C)C2` (stereo not drawn), `Cc1cc2nc(C3CCN(CC4COc5ccccc5O4)CC3)[nH]c2cc1C` (stereo not drawn) is lower in “hERG current change (%, negative = inhibition) at 1uM” value: 6.42% for the first, -65.6% for the second.

First: COc1ccccc1OCc1ccc(C(=O)NN)cc1
Second: CCOC(=O)C1=C(Cc2ccc(F)cc2)C(=O)c2ccccc2C1=O
The “hERG current change (%, negative = inhibition) at 1uM” value of the first is lower: 5.11% for the first, 6.27% for the second.

Compared with `C[C@@H]1CC[C@@]2(O[C@@H](CCO)C[C@@H](O)[C@@H]2O)O1`, `COCCNC(=S)N1CCN(c2ccc(Cl)cc2)CC1` is lower in “hERG current change (%, negative = inhibition) at 1uM” value: 20.7% for the first, 1.27% for the second.

Going from `O=C(c1ccc(OC2CCN(C/C=C/c3ccc(F)cc3)CC2)cc1)N1CCCCC1` to `O=[N+]([O-])c1ccc(NC(=S)N2CCN(c3ccc(F)cc3)CC2)cc1`, the “hERG current change (%, negative = inhibition) at 1uM” value rises from -19.2% to 13%.

Compared with `Oc1c(Cl)cc(Cl)cc1C=Nc1ccc2c(c1)OCCO2`, `Oc1c(Br)cc(Br)cc1C=Nc1ccc2c(c1)OCCO2` is lower in “hERG current change (%, negative = inhibition) at 1uM” value: 16% for the first, 12.2% for the second.

First: O=C(N/N=C/c1cc(Br)cs1)c1ccc2c(c1)OCCO2
Second: Brc1csc(C=Nc2ccc3c(c2)OCCOCCOCCOCCO3)c1
The “hERG current change (%, negative = inhibition) at 1uM” value of the first is higher: 9.48% for the first, -78.1% for the second.

Going from `Brc1ccc(C=Nc2ccc(Nc3ccccc3)cc2)s1` to `Brc1ccc(C=Nc2ccc3c(c2)OCCOCCOCCO3)s1`, the “hERG current change (%, negative = inhibition) at 1uM” value falls from 14.7% to -58.3%.

Compared with `COc1ccc(/[N+]([O-])=C/c2ccoc2)cc1`, `CCN(CC)c1ccc(/C=C/c2ccc3ccc(OC)cc3[n+]2CC)cc1.[I-]` is lower in “hERG current change (%, negative = inhibition) at 1uM” value: 14% for the first, -85% for the second.

Going from `Nc1nnc(SCc2nc3scc(-c4ccccc4)c3c(=O)[nH]2)s1` to `c1csc(Cn2nnnc2CN2CCN(c3nc4ccccc4s3)CC2)c1`, the “hERG current change (%, negative = inhibition) at 1uM” value falls from 15.6% to -7.1%.

Compared with `O=C(CC1CCCC1)Nc1nnc(C2CC2)s1`, `CCOC(=O)CCNC(=O)N1CCCC(CNS(=O)(=O)Cc2ccccc2)C1` (stereo not drawn) is lower in “hERG current change (%, negative = inhibition) at 1uM” value: 11.5% for the first, 8.76% for the second.

Going from `CC(=O)Nc1cccc(NC(=O)CSc2nccn2Cc2ccccc2)c1` to `O=C(CCC(=O)OCc1cccc([N+](=O)[O-])c1)Nc1ccccc1Cl`, the “hERG current change (%, negative = inhibition) at 1uM” value falls from 14.4% to 2.86%.

Compared with `CN(C(=O)c1ccc(Cl)nc1)C1(c2ccccc2Cl)CCCCC1=O` (stereo not drawn), `CC(=O)c1c(N2CCN(c3ccccc3)CC2)nc(=S)n(-c2ccccc2)c1C` is lower in “hERG current change (%, negative = inhibition) at 1uM” value: 5.36% for the first, 2.93% for the second.

First: O=C(NCC(=O)N(c1ccccc1)C(C(=O)NCC1CCCO1)c1ccccc1)c1ccco1 (stereo not drawn)
Second: O=[N+]([O-])c1ccc(N2CCN(C(=S)Nc3ccccc3)CC2)cc1
The “hERG current change (%, negative = inhibition) at 1uM” value of the first is higher: 13.9% for the first, 5.2% for the second.

Going from `C=Cc1ccc(Cn2c(=O)n(C)c(=O)c3sccc32)cc1` to `CC[n+]1c(/C=C/c2ccc(N(C)C)cc2)ccc2ccccc21.[I-]`, the “hERG current change (%, negative = inhibition) at 1uM” value falls from 12.4% to -27%.

First: FC(F)(F)c1ccc(-c2n[nH]c(=S)o2)nc1
Second: Cc1nc2cc(C(F)(F)F)ccc2n1C1CCN(Cc2nnnn2Cc2cccs2)CC1
The “hERG current change (%, negative = inhibition) at 1uM” value of the first is higher: 9.8% for the first, -2.78% for the second.

First: COc1ccc(N2CCN(c3nc(=S)n(-c4ccccc4)c(C)c3C(C)=O)CC2)cc1
Second: COCCCNC(=S)N1CCN(c2ccccc2)CC1
The “hERG current change (%, negative = inhibition) at 1uM” value of the first is lower: 10.2% for the first, 18.3% for the second.

Going from `CN(c1ccc(O)cc1)c1nc(O)c(C2=c3ccccc3=NC2=O)s1` to `Cc1cc(Br)cc2c1N(C)C(=O)C2(c1ccc(O)cc1)c1ccc(O)cc1`, the “hERG current change (%, negative = inhibition) at 1uM” value rises from 8.57% to 12%.

Compared with `CNC(=S)N1CCN(c2ccc([N+](=O)[O-])cc2)CC1`, `CCNC(=S)N1CCN(c2ccc([N+](=O)[O-])cc2)CC1` is lower in “hERG current change (%, negative = inhibition) at 1uM” value: -40.5% for the first, -50.5% for the second.

Compared with `C=CCNC(=S)N1CCN(c2ccc([N+](=O)[O-])cc2)CC1`, `CCN1CCN(CC2COc3ccccc3O2)CC1.Cl` (stereo not drawn) is higher in “hERG current change (%, negative = inhibition) at 1uM” value: -52.1% for the first, 7.79% for the second.

First: C/C(=N/NC(=O)c1ccc(Br)o1)c1ccc(C)o1
Second: CC[n+]1c(/C=C/c2ccc(OC)c(OC)c2)ccc2ccccc21.[I-]
The “hERG current change (%, negative = inhibition) at 1uM” value of the first is lower: 0.861% for the first, 13.8% for the second.

Compared with `O=[N+]([O-])c1cccc(Cl)c1CSc1ccccn1`, `Cl.c1ccc(Cn2nnnc2CN2CCCC2)cc1` is lower in “hERG current change (%, negative = inhibition) at 1uM” value: 11% for the first, 10.1% for the second.

First: Cc1cc2nc(C3CCN(Cc4nnnn4Cc4ccccc4)CC3)[nH]c2cc1C
Second: Cc1cc2nc(C3CCN(Cc4nnnn4Cc4cccs4)CC3)[nH]c2cc1C
The “hERG current change (%, negative = inhibition) at 1uM” value of the first is higher: -50.7% for the first, -72.4% for the second.

In the case of `CCC(C)(C)n1nnnc1CN1CCC(c2nc3ccc(C)cc3[nH]2)CC1`, the “hERG current change (%, negative = inhibition) at 1uM” value is reported as -25.7%.

From article PMC4336329 (PLoS ONE, 2015)
